Drawing on PubChem BioAssay (NCI), this text covers growth for eight compounds.

Assay in all cases: NCI-60 one-dose screen, 48 h (100 = growth as untreated, 0 = no growth, -100 = all killed)
Details in all cases: 10 µM unless noted

The test system of test [1] is SK-MEL-2 melanoma.
The subject of test [2] is EKVX NSCLC.
The subject of test [3] is SN12C renal.
The test system of test [4] is TK-10 renal.
Test [5] concerns ACHN renal.
Test [6] relates to CAKI-1 renal.
The test system of test [7] is A498 renal.
Test [8] relates to CCRF-CEM leukemia.
The test system of test [9] is MOLT-4 leukemia.
Test [10] concerns SR leukemia.
Test [11] concerns RPMI-8226 leukemia.
For test [12], the system named is OVCAR-8 ovarian.
Test [13] concerns OVCAR-5 ovarian.
Test [14] concerns OVCAR-4 ovarian.
Test [15] deals with SK-OV-3 ovarian.
Test [16] concerns IGROV1 ovarian.
Test [17] concerns OVCAR-3 ovarian.
For test [18], the system named is HS 578T breast.
The subject of test [19] is NCI/ADR-RES ovarian.

About 83,000 compounds went through this panel and 20% of them were active in at least one assay; those are over-represented in the sample as a whole.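 Compound tested at a single concentration for 48 hours in 96-well plates; a percent growth value below 10 was scored as active.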 A number with no mark means an inactive call. Calls of active or inactive are those of the source.

On to `Cc1ccc2nc(NC(=O)CSc3nc(-c4ccccc4)c(C#N)c4nnnn34)sc2c1`, for which the growth was 109% in [1]; 106% in [2]; 111% in test [3]; 141% in test [4]; 106% in [5]; 94.6% in test [6]. Further, the growth in test [7] was 109%; in test [8], 106%; in [9], 99.4%; in [10] it was 72.8%; in [11], 117%; in test [12], 108%. The growth in [13] is 113%; in test [14] it was 101%; in test [15], 100%; in [16], 102%; in test [17] it was 122%; in test [18], 98%. For the same compound, in test [19], the growth is 106%.
With `CC(C)(C)n1cc(-c2ccnc(NCCCNS(=O)(=O)c3cccc4ccccc34)c2)c(-c2cccc(F)c2)n1`, the growth in test [1] was 107%; in [2], 68.6%; in test [3], 73.3%; in test [4] it was 97%; in [5] it was 91.5%; in test [6], 94.3%. For the same compound, the growth in test [7] was 29.2%; in test [8], 56.9%; in [9] it was 57.9%; in [10], 27.8%; in [11], 65.4%; in test [12], 81.4%. The growth is 91.9% in test [13]; 78.1% in test [14]; 91.9% in test [15]; 78.9% in test [16]; 90.1% in test [17]; 91.4% in [18]. Also, the growth in test [19] is 78.2%.
With `Cc1cccc[n+]1C1c2ccccc2-c2ccccc21`, the growth in test [1] is 90.2%; in test [2] it was 93.8%; in [3], 94.2%; in test [4], 89.5%; in test [5] it was 107%; in [6], 100%. Besides, the growth in [7] is 82.9%; in test [8], 78.5%; in test [9] it was 98.3%; in [10], 102%; in test [11], 70.7%; in [12], 96.6%. Moreover, the growth in test [13] is 99%; in [14], 97.8%; in [15], 73.3%; in [16], 92.2%; in test [17] it was 98.5%; in [18] it was 101%. In [19], the growth is 111%.
As for `CCNc1ccc(-c2nc3ccccc3n3cccc23)cc1`, the growth in test [1] was 87.9%; in test [2] it was 71%; in test [3], 78%; in test [4], 82.7%; in [5], 73.9%; in test [6], 57%. Besides, the growth in test [8] is 68.2%; in test [9] it was 71.2%; in [10], 76.4%; in test [11], 85.2%; in test [12] it was 80.9%; in [13], 71%. In addition, the growth in test [14] is 72.7%; in test [15], 72.4%; in test [16], 64%; in [17] it was 78.7%; in test [18], 78.6%; in test [19] it was 80.6%.
On to `Nc1nc(NC(=O)Nc2ccc(C(=O)O)cc2)nn1-c1ccc(S(N)(=O)=O)cc1`, for which the growth in test [1] is 110%; in [2], 105%; in test [3], 89.5%; in [4], 106%; in test [5] it was 99.6%; in [6], 90.3%. The growth in [7] was 90.6%; in test [8], 99.4%; in test [9] it was 93.1%; in test [10], 99.5%; in [11] it was 102%; in [12], 86.8%. The growth in test [13] is 95.9%; in [14] it was 103%; in test [15], 107%; in test [16], 94%; in test [17], 95.7%; in test [18] it was 88.1%. In addition, the growth in test [19] is 103%.
`O=C(CI)NC(=O)NC(=O)NCc1ccccc1`: the growth in test [1] is 69.4%; in test [2], 93.6%; in [3], 33%; in test [4], 74.7%; in [5], -45.5% (active); in [6] it was 5.31% (active). Further, the growth was -23.8% (active) in [8]; -24.5% (active) in test [9]; -5.93% (active) in [10]; 29.4% in test [11]; 56.3% in test [12]; 44.3% in test [13]. Besides, the growth in test [14] is 30.3%; in test [15] it was 104%; in test [16], 21.1%; in [17], -55.9% (active); in test [18] it was 102%; in test [19], 71%.
With `C#CCO[C@H]1CC(CC#C)(CC#C)C(=O)[C@@H]2[C@H]1[C@H]1C[C@@H]3[C@@]4(C)CCC[C@@](C)(C(=O)OC)[C@@H]4CC[C@@]23C=C1C(C)C`, the growth was 97.9% in [1]; 94.7% in test [2]; 94.1% in test [3]; 99.2% in test [4]; 72.7% in test [5]; 41% in [6]. Moreover, the growth was 85.7% in test [7]; -41.5% (active) in test [8]; 76.7% in test [9]; -4.27% (active) in [10]; 54.2% in [11]; 58.4% in test [12]. In addition, the growth in [13] is 92.3%; in [15], 95.8%; in test [16] it was -64.2% (active); in test [17], 71.7%; in test [18] it was 94.2%; in [19] it was 78.5%.
Consider `CSC(SC)=C(C#N)c1nc2ccccc2s1`, for which the growth in test [1] is 40%; in [2], 74.2%; in test [3], 34.9%; in test [4] it was 112%; in test [5], 62.4%; in test [6], 55.8%. Also, the growth is 49.9% in test [7]; 24.7% in test [8]; 63.6% in [9]; 81.2% in test [10]; 25% in [11]; 70.2% in test [12]. In addition, the growth was 72.5% in test [13]; 68.1% in test [14]; 19.6% in test [15]; 49.3% in test [16]; 70% in test [17]; 77.1% in [18]. Also, the growth in test [19] is 76.7%.
